# Insulin prom inh: TRM-6 insulin promoter activity inhibition; TRM-6 cells (human fetal islet line), insulin promoter-eGFP reporter, imaging; reporter expression induced with tamoxifen; actives 0.9% (n = 130,000); inhibition, % at 2 µM;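 active = inhibition above the mean plus 3 SD, with well images judged a real hit on visual review, cut at about 60% in these data, passing the limit was not always enough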
# Ins promoter up: MIN6 insulin promoter up-regulation; MIN6 insulin promoter-GFP reporter, high-content imaging; stronger effect = higher value; z-score at 5 µM; actives 0.3% (n = 190,000);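 active = z-score above 3 at 5 µM with at least 500 cells counted in the well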
# Autophagy mod: autophagy modulation, high-content screen; MEF GFP-LC3 puncta imaging; test concentration mostly 10 µM; calls only at 10 µM (by protocol); actives 0.98% (n = 190,000); AID 463193;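 active = percentage of spot-positive cells more than 3 SD above its plate mean, without a fluorescence outlier flag or 80% toxicity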;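 also: spot-positive cell cutoff set from DMSO-treated cells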
# HCT116 PTEN-null: suppresses growth of cells with PTEN deletion. HCT116 PTEN-null viability, CellTiter-Glo, 60 h; stronger effect = lower value. viability, % at 10 µM. actives 1.2% (n = 140,000). AID 827;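 active = viability at or below a set limit, 4 SD under the median of all tested compounds, cut at about 3.7% in these data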;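 also: PTEN knockout HCT116 line with beta catenin targeted HCT116 as companion control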
# HCT116 bCat-KO: beta-catenin-lacking colon tumor cell growth suppression | HCT116 beta-catenin knockout viability, CellTiter-Glo, 60 h; stronger effect = lower value | AID 818 | actives 1.5% (n = 140,000) | viability, % at 10 µM;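 active = viability at or under a set limit, the compound median less 4 SD, cut at about 6% in these data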;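 also: 0% = Hyamine 1622 control at 20 µM and 100% = untreated cell control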
# L major viab: Leishmania major promastigote growth inhibition | actives 9% (n = 200,000) | Leishmania major promastigotes, resazurin fluorescence viability | inhibition, % at 10 µM; in the data active = inhibition above about 50%;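 also: promastigotes grown with compound for 44 hours at 28 °C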
# * marks the source's active call; other numbers are inactive results; i = inactive; ? = inconclusive; . = no result given. Most compounds without a hit are left out; they make up all but 9.6% or so of the library.
SMILES,Insulin prom inh,Ins promoter up,Autophagy mod,HCT116 PTEN-null,HCT116 bCat-KO,L major viab
CCP(=S)(CC)c1ccc(N(C)C)cc1,-396,-0.58,i,.,.,3
O=C(COC(=O)c1cccc(O)c1)Nc1ccc(Cl)cc1C(=O)c1ccccc1,.,-0.17,i,84,94,-2
CC12CN3CC(C)(CN(C1)C31CCOCC1)C2=O,?,0.26,i,102,90,-7
COCCCNC(=O)c1c(NC(=O)c2ccco2)n(Cc2ccccc2)c2nc3ccccc3nc12,.,-1.4,i,63,68,97*
O=C(c1ccco1)c1cn(Cc2ccc(Cl)cc2)c2ccccc12,-19,-1.1,i,60,53,80*
C=CCNC(=O)c1c(N)n(CCN2CCOCC2)c2nc3ccccc3nc12,12,-0.4,i,71,80,39
COc1ccc(Cn2c(N)c(C(=O)NCc3ccco3)c3nc4ccccc4nc32)cc1OC,.,-1.7,i,24,22,59*
CCN(CC)CCCN=C(C)c1c(O)n(C2CCCCC2)c(=O)[nH]c1=O,27,1.4,i,97,99,93*
CC(C)CNC(=O)c1c(N)n(Cc2ccc3c(c2)OCO3)c2nc3ccccc3nc12,13,-1.2,i,20,32,68*
Cc1cc(C=C2C(=O)NC(=S)NC2=O)c(C)n1C1CCCC1,.,0.77,i,.,.,63*
CC1(C)C2CC=C(CN3CCC(O)CC3)C1C2 (stereo not given),.,0.85,i,100,85,64*
COc1cc(Br)cc(CN2CCN(C)CC2)c1O,60,0.55,i,99,105,76*
COCCCNC(=O)c1c(N)n(Cc2ccco2)c2nc3ccccc3nc12,.,0.34,.,.,.,.
CCC(=NCCCN(CC)CC)c1c(O)n(C2CCCCC2)c(=O)[nH]c1=O,60,-0.35,i,81,77,92*
CCN1CCN(c2ccc([N+](=O)[O-])cc2C=C2C(=O)NC(=O)NC2=O)CC1,68,-0.07,i,87,90,60*
Cc1cccc(N2C(=O)NC(=O)/C(=C\c3cccn3-c3ccc(Cl)cc3)C2=O)c1,-52,-0.34,i,28,41,47
COc1ccc(/C=C/C(=O)c2c(O)n(CCC3=CCCCC3)c(=O)[nH]c2=O)cc1,.,-0.63,i,15,25,77*
CC(C)C12CN3CC(C(C)C)(CN(C1)C3c1cccnc1)C2=O (stereo not given),-36,1.8,i,90,99,5
CN(C)c1ccc(/C=C/[N+](=O)[O-])cc1,4,0.13,i,3.5*,2.7*,32
Cc1ccc(N2C(=O)NC(=O)/C(=C\C=C\c3ccco3)C2=O)cc1,.,0.18,.,.,.,.
O=P(Nc1cccnc1)(Oc1ccccc1Cl)Oc1ccccc1Cl,.,-0.07,i,94,86,7
O=C(N=Nc1c(O)[nH]c(=O)[nH]c1=O)C1COc2cc3ccccc3cc2O1 (stereo not given),67,0.45,i,.,.,-7
O=C1NC(=O)N(Cc2ccccc2)C(=O)/C1=C\C=C\c1ccco1,.,.,i,.,.,77*
Cc1ccc(S(=O)(=O)N(C)C/N=C(\N)N[N+](=O)[O-])cc1,45,-0.46,i,.,.,-4
CCC(=NCc1cccnc1)c1c(O)n(C2CCCCC2)c(=O)[nH]c1=O,.,-0.26,i,90,92,14
SMILES,Insulin prom inh,Ins promoter up,Autophagy mod,HCT116 PTEN-null,HCT116 bCat-KO,L major viab
COc1cc2c(cc1/C=C/[N+](=O)[O-])OCO2,8,1.2,i,.,.,100*
CCOP(=O)(OCC)C(NC(=O)c1ccccc1C)C(Cl)(Cl)Cl (stereo not given),.,1.5,i,102,100,-4
CCCCn1c(O)c(C(CC)=NCc2ccc3c(c2)OCO3)c(=O)[nH]c1=O,50,-2,i,54,53,14
CCn1c(O)c(C=Nc2ccc(S(N)(=O)=O)cc2)c(=O)n(CC)c1=S,-50,0.67,i,76,74,-6
CCN1CCN(Cc2cc(Br)ccc2O)CC1,38,-0.57,i,104,101,85*
CCOC(=O)C(O)(c1ccc(N(CC)C(=O)COc2ccccc2)cc1)C(F)(F)F (stereo not given),40,0,i,95,95,65*
CCOC(=O)c1ccc(N=Cc2c(O)n(-c3ccc(OC)cc3)c(=S)[nH]c2=O)cc1,17,.,i,.,.,-2

# Source: PubChem (several laboratories)
